# Compound activity: PubChem BioAssay, Sanford-Burnham Center for Chemical Genomics
# Most compounds without a hit are left out; they make up all but 28% or so of the library.
# CYP2C9 act: activators of human CYP2C9; P11712; recombinant CYP2C9, luciferin-H conversion, luminescence; active compounds read high; factor 1 = untreated enzyme, 0 = blocked; activation factor at 5 µM; 96,000 tested, 1.4% active; AID 1024;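 active means activation factor of 2 or more for CYP2C9 at a 5 µM dose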;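 further: 0 = sulfaphenazole-blocked wells and 1 = vehicle-only wells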
# CYP2C19 inhib: blocks human cytochrome P450 2C19 | P33261 | CYP2C19 Supersomes, luciferin-H EGE luminescence, 30 min | inhibition, % at 5 µM | 96,000 tested, 21% active | AID 778;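 active means CYP2C19 inhibition above a set limit at 5 µM in the primary screen, cut at about 50% in these data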;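 further: plate controls were negative control wells for no effect and 2.5 mM tranylcypromine positive control for full effect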
# Target sequence (P33261 whole entry, looked up): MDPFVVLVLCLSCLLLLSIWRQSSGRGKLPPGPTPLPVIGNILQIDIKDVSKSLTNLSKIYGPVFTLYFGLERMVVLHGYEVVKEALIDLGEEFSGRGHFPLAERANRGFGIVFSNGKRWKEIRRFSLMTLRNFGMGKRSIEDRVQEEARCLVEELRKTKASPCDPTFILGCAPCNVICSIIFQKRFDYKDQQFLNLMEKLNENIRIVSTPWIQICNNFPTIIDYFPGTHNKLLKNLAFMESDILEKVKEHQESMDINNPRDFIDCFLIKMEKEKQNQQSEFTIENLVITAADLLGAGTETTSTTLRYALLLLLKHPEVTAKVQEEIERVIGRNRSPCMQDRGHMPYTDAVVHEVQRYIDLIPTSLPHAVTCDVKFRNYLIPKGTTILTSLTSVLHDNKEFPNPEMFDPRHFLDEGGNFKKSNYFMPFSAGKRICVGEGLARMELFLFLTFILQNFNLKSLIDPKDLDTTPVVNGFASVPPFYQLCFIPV
# CYP2C19 act: cytochrome P450 2C19 (human) activation; 96,000 tested, under 10 active; AID 1025; P33261; recombinant CYP2C19, luciferin-H EGE luminescence; active compounds read high; 0 = fully inhibited enzyme, 1 = untreated enzyme; activation factor at 5 µM;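 active means activation factor of at least 2 at 5 µM in the primary screen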;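 further: 0 = wells with 2.5 mM tranylcypromine and 1 = vehicle-only wells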
# CYP2C9 inhib: human CYP2C9 inhibition; P11712; CYP2C9 Supersomes, luciferin-H conversion, luminescence; inhibition, % at 5 µM; 96,000 tested, 20% active;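 active means blocking of liver enzyme CYP2C9 beyond about 50% at 5 µM, limit read from the data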
# PTK2B oligo ant: blocks oligomerization of human Pyk2 in cells; Q14289; Q293 cells, Pyk2 FERM NanoBiT luminescence; active compounds read low; z-score (the deposit names both 25 µM and 10 µM); 99,000 tested, 0.83% active;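 active means Z-score of -3 or lower, scaled per plate to the spread of control and sample wells; inactive means z-score above -3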;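 further: negative z-score means lost luminescence so less FERM oligomerization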
# * marks the source's active call; other numbers are inactive results; · = no result shown.
SMILES,CYP2C9 act,CYP2C19 inhib,CYP2C19 act,CYP2C9 inhib,PTK2B oligo ant
CCOC(=O)C(C)n1cnc2c1c(=O)[nH]c(=O)n2C (stereo not drawn),·,·,·,·,1.5
CCCSc1nc(C)c(-c2csc(C(C#N)=C3CCCC3)n2)cc1C#N,0.7,13,0.9,28,-0.36
Cc1cc(C)n(-c2nncn2NC(=O)c2ccc(Cl)cc2O)n1,0.6,6,0.9,41,-0.69
CC(C)=CC(=O)OCC(=O)Nc1ccc(Cl)cn1,0.9,15,0.8,10,-0.1
COc1ccccc1CNC(=O)CN(c1ccc(C)cc1)S(=O)(=O)c1c(C)n[nH]c1C,0.3,67*,0.3,67*,-2.3
Cc1cc(C)c(C#N)c(SCC(=O)N2CCN(Cc3ccccc3)CC2)n1,0.7,52*,0.5,30,0.64
O=C(CSc1ncccn1)n1c2c(c3ccccc31)CCCC2,2.1*,-3,1,-112,-0.74
Cc1ccc(CCNC(=O)C2CCCN(S(=O)(=O)c3cccs3)C2)cc1 (stereo not drawn),0.3,13,0.9,72*,-1.1
CCOC(=O)CSc1ccc(S(=O)(=O)N(C)C2CCCCC2)cc1[N+](=O)[O-],0.1,64*,0.4,88*,3.2
CCn1cnc2sc(C(=O)N3CCN(Cc4ccc5c(c4)OCO5)CC3)c(C)c2c1=O,0.2,85*,0.1,75*,·
CC1(C)NC(=O)N(CC(=O)Nc2nc(-c3ccc(F)cc3)cs2)C1=O,1.6,0,1,-64,-1
O=C(CSc1nnc(-c2cccnc2)n1Cc1ccco1)c1ccccc1,0.8,24,0.8,19,·
COc1cc(NC2=CC(=O)CC(C)(C)C2)cc(OC)c1OC,0.9,-1,1,9,-1
COc1ccc(Cn2c3nc4ccccc4nc3c3c(=O)n(Cc4ccco4)c(C)nc32)cc1,0.7,0,1,26,·
CS(=O)(=O)n1nc(-c2ccc(Cl)cc2)nc1SCc1ccccc1,0.3,51*,0.5,69*,-0.18
COc1cccc(NC(=O)CSc2nnc(-c3cccc(OC(C)C)c3)n2N)c1,0.2,42,0.6,76*,1.4
CC(=O)Nc1cccc(NC(=O)CSc2nnc(Cc3cccn3C)n2CCc2ccccc2)c1,0.6,38,0.6,39,0.34
CCOC(=O)c1sc(N)c(C#N)c1COC(=O)CNC(=O)c1cc(OC)c(OC)c(OC)c1,0.4,53*,0.5,64*,-0.42
O=C(CN(C1CCCCC1)S(=O)(=O)c1ccc(Cl)cc1)NCc1ccncc1,0.2,94*,0.1,82*,-0.92
CCCCNC(=O)c1ccc2c(c1)N(CC)C(=O)c1ccccc1S2(=O)=O,0.1,46,0.5,90*,·
COc1ccc(/C=C2\C(=O)N(Cc3ccc(F)cc3)CC(=O)N2Cc2ccccc2)cc1,0.1,72*,0.3,88*,-0.71
CCN(CCNC(=O)CC1Oc2ccccc2NC1=O)c1ccccc1 (stereo not drawn),1.6,61*,0.4,-62,·
COC(=O)c1ccsc1NC(=O)C1COc2ccccc2O1 (stereo not drawn),0.8,31,0.7,23,·
O=C1CC(SC(=NCc2ccc3c(c2)OCO3)Nc2ccccc2)C(=O)N1 (stereo not drawn),0.5,96*,0,48,-1.8
Cc1c(NC(=O)c2cc(CC(C)C)on2)c(=O)n(-c2ccccc2)n1C,0.9,6,0.9,14,·
SMILES,CYP2C9 act,CYP2C19 inhib,CYP2C19 act,CYP2C9 inhib,PTK2B oligo ant
CCOC(=O)c1ccc(NC(=O)NC(C)C2CCCO2)cc1 (stereo not drawn),0.9,-7,1.1,10,-0.08
CCOc1cc(N2CCOCC2)c(OCC)cc1NC(=O)CSc1cccc[n+]1[O-],0.7,2,1,33,-0.1
N#CCCN1CCN(S(=O)(=O)c2ccc(S(=O)(=O)NCC3CCCO3)cc2)CC1 (stereo not drawn),0.9,-23,1.2,6,·
CN1CCN(/C(=N\S(=O)(=O)c2ccc(F)cc2)c2ccccc2)CC1,1.2,-9,1.1,-19,2.4
Cc1sc2ncnc(SC(C)C#N)c2c1C (stereo not drawn),·,·,·,·,-0.78
O=C1NCCN1C(=O)N(c1ccccc1)c1ccccc1,1,4,1,-1,0.14
O=c1oc2ccccc2cc1-c1csc(NN=C2CCCCC2)n1,0.2,86*,0.1,78*,-0.11
O=c1c(Cc2ccc(Cl)cc2Cl)c(O)ccn1Cc1ccc(Cl)cc1,0.9,54*,0.5,13,-2.7
O=C(CN1CCN(c2ccccn2)CC1)NC1CCCC1,0.8,6,0.9,21,-0.26
COc1ccnc(NCc2ccc(Cl)cc2)c1C#N,0.7,100*,0,30,-3.6*
Cc1ccc(C(=O)NCc2ccc(Cl)cc2)o1,1.1,53*,0.5,-9,2.4
